AmpC detergent – blocks E. coli AmpC beta-lactamase in detergent assay | 370,000 tested, 0.041% active | AID 485294 | AmpC hydrolysis of nitrocefin, absorbance 480 nm, 0.01% Triton | P00811 | Potency, µM (titrated, usually from 114 µM), most hits filed as inhibitors; also: nearly all actives have a fitted effect of over 25% in size
Target sequence (P00811 whole entry, looked up): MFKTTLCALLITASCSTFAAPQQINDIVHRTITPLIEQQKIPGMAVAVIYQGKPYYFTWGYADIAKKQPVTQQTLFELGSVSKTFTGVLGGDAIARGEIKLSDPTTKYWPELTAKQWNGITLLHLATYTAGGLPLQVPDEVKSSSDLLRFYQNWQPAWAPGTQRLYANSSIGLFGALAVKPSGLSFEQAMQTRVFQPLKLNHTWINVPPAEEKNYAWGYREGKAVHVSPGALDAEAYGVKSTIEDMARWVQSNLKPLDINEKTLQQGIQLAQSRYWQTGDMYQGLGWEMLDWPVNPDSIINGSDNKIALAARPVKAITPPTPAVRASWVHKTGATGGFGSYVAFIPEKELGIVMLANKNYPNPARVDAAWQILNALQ
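20 mM phosphate pH 7.0 + 0.01% (detergent screen) or 0.0001% Triton X-100; 5.3 nM AmpC reagent; cpd preinc 15 min RT; nitrocefin (800 uM stock) to start; A480 q20 s × 4 min; Activity was normalised to no-enzyme and no-compound control wells.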
SARS PLpro yeast – blocks SARS-CoV papain-like protease in a yeast assay | S. cerevisiae expressing SARS-CoV PLpro, growth rescue | Potency, µM (doses to about 32.9 µM), hits mostly activators | 330,000 tested, 0.19% active | AID 485353; calls by dose curve; also: nearly all actives have a fitted effect of over 55% in size
AmpC inh no detg – AmpC beta-lactamase inhibition without detergent; Potency, µM (highest dose often 57.1 µM), most hits filed as inhibitors; 330,000 tested, 0.52% active; AmpC nitrocefin hydrolysis, absorbance 480 nm, 0.0001% Triton; P00811; also: nearly all actives have a fitted effect of over 20% in size
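20 mM phosphate pH 7.0 + 0.01% (detergent screen) or 0.0001% Triton X-100; 5.3 nM AmpC reagent; cpd preinc 15 min RT; nitrocefin (800 uM stock) to start; A480 q20 s × 4 min; Activity was normalised to no-enzyme and no-compound control wells.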
Shiga toxin inh – Shiga toxin inhibition; 290,000 tested, 9.2% active; inhibition, % at 38.7 µM; Vero cells, Shiga toxin protein synthesis inhibition reporter; in the data active = inhibition mostly above about 28%, no sharp cut-off; inactive = mostly below about 43%
Cycloheximide cs – affects cycloheximide protein synthesis inhibition readout, counter-screen | AID 2314 | 300,000 tested, 12% active | cell reporter, cycloheximide protein synthesis inhibition counterscreen | max response, %; in the data active = max response mostly above about 13%, no sharp cut-off; inactive = mostly below about 14%; also: read at 38.3 µM for the half of the compounds with a filed dose
AMA1 RON2 block – disrupts binding of P. falciparum AMA1 to RON2 | AlphaScreen AMA1-biotinylated RON2 peptide binding | Potency, µM (top dose mostly 58.2 µM), usual class: inhibitors | 360,000 tested, 0.2% active | AID 720542; also: nearly all actives have a fitted effect of over 45% in size
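AMA1 (3D7) with his tag at 25 nM final met compounds first, then biotinylated RON2 peptide at 25 nM; detection used donor plus acceptor beads, 10 µg/mL apiece, read by AlphaScreen after 30 min at room temperature.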
Each line names hits and unclear results; the compound was inactive in the other large screens. This is one part of a sample in which hits are shown more often than they occur. Unless noted, calls follow the shape of the dose curve; as a rule, active = well fitted curve in the direction sought with a large enough effect; inconclusive = small, poorly fitted or top-dose-only effect, or another doubt; inactive = no such curve, though single readings can be large; an effect the other way counts as inactive or inconclusive.

FC(F)(F)c1ccc(C2Nc3cccc4cccc(c34)N2)cc1	AmpC detergent inconclusive
O=[N+]([O-])c1cccc(-c2ccc(/C=N/n3c(-c4ccccc4)n[nH]c3=S)o2)c1	none
Cc1ccccc1CSc1nc2ccccc2c(=O)[nH]1	none
Cc1ccc(OCc2cc(C(=O)N(C)CCc3nc4ccccc4[nH]3)no2)cc1C	AmpC detergent inconclusive, Cycloheximide cs 27
NC(=O)COC(=O)c1cccc(NS(=O)(=O)/C=C/c2ccccc2)c1	none
CS(=O)(=O)c1ccc2nc(NC(=O)c3ccc(NS(=O)(=O)c4ccc(F)c(F)c4)cc3)sc2c1	none
O=C(COC(=O)c1ccccn1)c1ccc([N+](=O)[O-])cc1	Shiga toxin inh 40.7
C/C(=N\Nc1nncc2ccccc12)c1cccc(OC(F)F)c1	Shiga toxin inh 65, Cycloheximide cs 20
S=C(NCc1ccc(Cl)cc1)Nc1ccc(Cl)cc1Cl	none
O=C1NC(=O)C2(CCCCC2)N1	none (no result: AmpC detergent, SARS PLpro yeast, AmpC inh no detg, Shiga toxin inh, Cycloheximide cs)
CN1C(=O)S/C(=C/c2ccc(OCc3cccc(C(=O)O)c3)cc2)C1=O	Shiga toxin inh 37, Cycloheximide cs 35
CCOC(=O)c1c(NC(=O)c2ccco2)n(C2CCCCC2)c2nc3ccccc3nc12	AmpC detergent inconclusive
O=C(Cc1cccs1)NCc1ccccc1F	Shiga toxin inh 52, Cycloheximide cs 18
Clc1cccc(/C=N/N2CCN(Cc3ccccc3)CC2)c1	Cycloheximide cs 20.8, AMA1 RON2 block inconclusive
COc1cccc(-c2noc(C3CCCN(C(=O)Cc4ccccc4)C3)n2)c1 (centres undefined)	Cycloheximide cs 23
CSc1ccc(C2=CC(=O)C[C@H](c3ccc(F)cc3)C2)cc1	none (no result: Shiga toxin inh, Cycloheximide cs)
COCCOC(=O)CSc1ncccc1-c1nc2cc(C)c(C)cc2[nH]1	Cycloheximide cs 32.8
Cc1ccc2nc3c(nc2c1)-c1ccccc1C3=O	Shiga toxin inh 32.0, Cycloheximide cs 19.6
COc1ccc(-n2c(=O)[nH]cc(C(=O)N3CCc4ccccc43)c2=O)cc1	none
CSc1nnc(NC(=O)c2ccc(S(=O)(=O)N(C)C)cc2)s1	Shiga toxin inh 28, Cycloheximide cs 25
CCCCOc1ccc(C(=O)NCC2(c3ccccc3)CCOCC2)cc1	none
Cc1c(C(=O)NCc2cccnc2)sc2nc(-c3ccc(F)cc3)cn12	Shiga toxin inh 45, Cycloheximide cs 30
CCCOC1CCCN(C(=O)c2ccc(OC3CCN(C(=O)COC)CC3)cc2)C1 (centres undefined)	none
O=C(CSc1ccccc1)N1CCN(S(=O)(=O)c2cccs2)CC1	Cycloheximide cs 5.9
Cc1ccc(NCc2nnc3n2CCCCC3)cc1	AmpC detergent inconclusive
CCOCCCNC(=O)C1CCN(c2nc3ccc(Cl)cc3[nH]2)CC1	none (no result: SARS PLpro yeast, AmpC inh no detg, Shiga toxin inh, Cycloheximide cs, AMA1 RON2 block)
Cc1ccc(C(=O)NCc2ccc3c(c2)OCO3)cc1C	Shiga toxin inh 55, Cycloheximide cs 35
Cc1ccc(C(=O)NCC(=O)N2CCc3ccccc3C2)cc1C	none
COC(=O)C1CCN(C(=O)c2sc3nc(-c4ccc(F)cc4)cn3c2C)CC1	Shiga toxin inh 37, Cycloheximide cs 16
O=c1[nH]c(N/N=C\c2ccc3c(c2)OCO3)nc2ccccc12	Shiga toxin inh 54, Cycloheximide cs 53
NS(=O)(=O)c1ccc(N=Nc2c(O)ccc3ccccc23)cc1	AMA1 RON2 block inconclusive
CN(Cc1cccs1)C(=O)CSc1nc2ccccc2[nH]1	Shiga toxin inh 123, Cycloheximide cs 47
CCOC(=O)CCc1c(C)c2ccc(O)cc2oc1=O	AmpC detergent inconclusive, Cycloheximide cs 13
CCCc1cc2c(=O)c(-c3ccccn3)coc2cc1OC	Shiga toxin inh 90, Cycloheximide cs 44
CCN(CC)C(=O)c1ccc(COc2ccccc2Cl)cc1	Shiga toxin inh 48.1
COC(=O)c1cc(S(=O)(=O)N2CCC(c3ccccc3)C2)c[nH]1 (centres undefined)	none
O=C(Nc1cccc(C(=O)N2CCCCC2)c1)C1CCC1	none (no result: AmpC detergent, SARS PLpro yeast, AmpC inh no detg, Shiga toxin inh, Cycloheximide cs)
